Screening data (PubChem)
Hits are enriched below; roughly 11% of the tested compounds scored in any of these assays.
NIH3T3 tox: cytotoxic compounds in NIH 3T3 cells. NIH 3T3 viability, CellTiter-Glo ATP luminescence, 48-72 h. Potency, µM (highest dose often 96.7 µM), inactives show at the top dose activity change, negative = cytotoxicity, actives largely listed as inhibitors. 94,000 compounds, 4.3% hits. AID 1345082; further: on the % scale 0 is the no-effect control and ±100 the full control effect; nearly all actives have a fitted effect of over 55% in size
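First NIH 3T3 cells are plated at 400 cells/well; next compound is pinned in; then plates incubate 48 or 72 hr at 37 °C; finally CellTiter-Glo is added and luminescence read after 10 min.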
FLuc inh-1: blocks purified firefly luciferase enzyme activity; P08659; purified P. pyralis luciferase, luminescence, biochemical; 76,000 compounds, 2.5% hits; Potency, µM (series often up to 115 µM), hits mostly inhibitors; AID 1347043; further: on the % scale 0 is the no-effect control and ±100 the full control effect; nearly all actives have a fitted effect of over 65% in size
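Purified 10nM P. pyralis luciferase with 10uM D-luciferin and 10uM ATP in 50mM Tris acetate pH 7.5, 10mM Mg acetate, 0.01% Tween-20, 0.05% BSA. qHTS titration; luminescence read by CCD imager.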
hNpr1 antagonist: human Npr1 receptor antagonism | P16066 | HEK293 hNpr1 GloSensor cGMP, ANP-stimulated luminescence | Potency, µM (titrated, usually from 46.3 µM), for the others: at the highest dose activity change, negative = inhibition, hits mostly inhibitors | 76,000 compounds, 1.6% hits | AID 1347048; calls by dose curve; further: on the % scale 0 is the no-effect control and ±100 the full control effect; nearly all actives have a fitted effect of over 60% in size
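Compound pre-incubated 30 min at room temperature on GloSensor-loaded HEK293 cells stably carrying hNpr1 and the pGS-40F cGMP biosensor. Stimulation uses hNppA at 0.1 nM final; luminescence is taken at baseline and 20 min post-agonist.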
HEK cytotox: cytotoxic compounds in HEK 293 cells; HEK 293 viability, ATP luminescence (CellTiter-Glo), 48-72 h; Potency, µM (titrated, usually from 115 µM), without a hit: at the top dose activity change, negative = cytotoxicity, usual class: inhibitors; 94,000 compounds, 6.6% hits; further: on the % scale 0 is the no-effect control and ±100 the full control effect; nearly all actives have a fitted effect of over 60% in size
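ATP-coupled CellTiter-Glo luminescence served as viability read-out, recorded 10 min after reagent addition at room temperature. HEK 293 cells, 250 cells/well, had been incubated with pintool-transferred compound for 48 or 72 hr at 37 degree Celsius.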
FLuc SDR no ATP: firefly luciferase binding stabilization, ATP absent; AID 1963318; 1,300 compounds, 7.8% hits; shares compounds with FLuc inh-1; Potency, µM (titrated, usually from 32.7 µM), inactives show top-dose activation (signal gain), usual class: activators; Purified FLuc-C-HiBiT, Nano-Glo HiBiT luminescence, no ATP; further: nearly all actives have a fitted effect of over 55% in size
FLuc SDR ATP: firefly luciferase binding stabilization, ATP added; 1,300 compounds, 8.7% hits; shares compounds with FLuc inh-1; purified FLuc-C-HiBiT + ATP, HiBiT complementation luminescence; Potency, µM (titrated, usually from 32.7 µM), inactives show at the top dose activation (gain of signal), most hits filed as activators;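 further: signal reports ligand binding via conformational change of the enzyme rather than luciferase catalysis; % of control where 0% means no effect; nearly all actives have a fitted effect of over 55% in size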
FLuc inh-2: inhibitors of firefly luciferase enzymatic activity. shares compounds with FLuc inh-1. purified FLuc-C-HiBiT enzyme, luciferin luminescence. Potency, µM (top dose mostly 32.7 µM), for the others: at the top dose activity change, negative = inhibition, usual class: inhibitors. 1,300 compounds, 42% hits. AID 1963320; further: on the % scale 0 is the no-effect control and ±100 the full control effect; nearly all actives have a fitted effect of over 70% in size
Npr1 antag conf: hNpr1 antagonism, confirmation assay; shares compounds with hNpr1 antagonist; HEK293 hNpr1 cGMP GloSensor luminescence, ANP-stimulated; Potency, µM (top dose mostly 57.6 µM), for inactives: at the highest dose activity change, negative = inhibition, actives largely listed as inhibitors; 1,400 compounds, 76% hits; AID 1347044; calls by dose curve; further: nearly all actives have a fitted effect of over 70% in size
Npr2 selectivity: hNpr2 antagonism, selectivity versus Npr1; shares compounds with hNpr1 antagonist; HEK293 hNpr2 GloSensor cGMP luminescence, CNP-stimulated; Potency, µM (doses to about 57.6 µM), inactives show at the top dose activity change, negative = inhibition, most hits filed as inhibitors; 1,400 compounds, 67% hits; calls by dose curve; further: nearly all actives have a fitted effect of over 70% in size
Target sequence (P20594 whole entry, looked up): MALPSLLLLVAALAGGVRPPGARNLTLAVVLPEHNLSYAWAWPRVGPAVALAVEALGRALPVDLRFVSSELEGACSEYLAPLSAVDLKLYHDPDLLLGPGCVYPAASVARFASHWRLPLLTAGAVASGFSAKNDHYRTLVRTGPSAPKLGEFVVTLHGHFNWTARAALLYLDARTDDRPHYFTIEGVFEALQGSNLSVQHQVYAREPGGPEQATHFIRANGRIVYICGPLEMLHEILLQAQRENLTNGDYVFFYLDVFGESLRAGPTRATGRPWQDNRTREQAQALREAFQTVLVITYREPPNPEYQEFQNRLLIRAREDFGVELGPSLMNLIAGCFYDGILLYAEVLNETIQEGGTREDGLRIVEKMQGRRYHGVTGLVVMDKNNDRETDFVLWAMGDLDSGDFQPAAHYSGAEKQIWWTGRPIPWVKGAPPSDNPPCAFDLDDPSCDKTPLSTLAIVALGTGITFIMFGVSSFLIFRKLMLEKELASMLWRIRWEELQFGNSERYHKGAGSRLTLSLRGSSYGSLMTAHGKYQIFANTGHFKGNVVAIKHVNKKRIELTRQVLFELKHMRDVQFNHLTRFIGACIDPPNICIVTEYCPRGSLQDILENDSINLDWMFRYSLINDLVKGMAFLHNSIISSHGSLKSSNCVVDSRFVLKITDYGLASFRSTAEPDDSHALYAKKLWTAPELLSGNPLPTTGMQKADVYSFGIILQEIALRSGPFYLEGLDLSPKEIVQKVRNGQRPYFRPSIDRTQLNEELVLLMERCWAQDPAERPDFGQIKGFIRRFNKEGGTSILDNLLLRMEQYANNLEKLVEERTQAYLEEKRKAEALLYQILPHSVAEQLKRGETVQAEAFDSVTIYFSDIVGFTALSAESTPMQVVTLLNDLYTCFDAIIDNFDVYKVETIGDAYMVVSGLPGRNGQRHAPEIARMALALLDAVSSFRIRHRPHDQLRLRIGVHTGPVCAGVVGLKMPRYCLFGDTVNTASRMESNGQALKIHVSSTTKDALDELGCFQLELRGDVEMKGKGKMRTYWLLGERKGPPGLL
FLuc inh counter: FLuc enzyme inhibition, Npr1 counter-screen | shares compounds with hNpr1 antagonist | purified FLuc enzyme, luminescence, Km substrate | Potency, µM (titrated, usually from 57.6 µM), without a hit: at the highest dose activity change, negative = inhibition, most hits filed as inhibitors | 1,400 compounds, 0.7% hits | AID 1347047; further: series mostly up to about 58 µM; 0% is about no effect
GloSensor ctrl: reduces cGMP signal in GloSensor control cells | shares compounds with hNpr1 antagonist | HEK293 GloSensor cGMP, SNP-stimulated, luminescence | AID 1347051 | 1,400 compounds, 69% hits | Potency, µM (series often up to 57.6 µM), for the others: at the highest dose activity change, negative = inhibition, hits mostly inhibitors; calls by dose curve; further: on the % scale 0 is the no-effect control and ±100 the full control effect; nearly all actives have a fitted effect of over 70% in size
Active calls of the source: *; i = inactive; ? = inconclusive; . = no result given; [ ] = dose if it differs, or a comment. Unless noted, the call rests on the fitted dose curve; in most records, active means well fitted curve in the direction sought with a large enough effect; inconclusive means small, poorly fitted or top-dose-only effect, or another doubt; inactive means no such curve, though single readings can be large; an effect the other way counts as inactive or inconclusive. Potency means the concentration at half of the fitted maximal effect.

SMILES	NIH3T3 tox	FLuc inh-1	hNpr1 antagonist	HEK cytotox	Npr1 antag conf	Npr2 selectivity	FLuc inh counter	GloSensor ctrl	others
O=C(Nc1ccc(F)cc1)c1ccc2c(c1)OCCN(c1ccccc1)C2	?	i	32µM*	56µM*	40µM*	40µM*	-14%[86.2 µM]	40µM*
COc1cccc(CN2Cc3cc(NC(=O)c4ccccc4)ccc3OC(C)C2=O)c1OC (stereo not drawn)	?	i	-12%	?	.	.	.	.
Cc1cc(=O)n(CC(=O)Nc2cccc(C(F)(F)F)c2)c(N2CCC(C)CC2)n1	22µM*	i	10µM*	35µM*	12µM*	14µM*	4%	11µM*
COc1ccc(-c2cnc3[nH]cc(CC(=O)Nc4cccnc4)c3c2)cc1	?	i	?	71µM*	?	-29%[86.2 µM]	?	-23%[86.2 µM]
Cc1nn2c(c1-c1ccnn1C(C)C)N(Cc1cccc(C#N)c1)CCC2	14µM*	i	?	14µM*	2.8µM*	?	-1%[86.2 µM]	?
COCCN1C(=O)c2ccccc2C(C(=O)Nc2cc(Cl)ccc2OC)C12CCCC2 (stereo not drawn)	-22%	i	?	?	14µM*	8.6µM*	5%	11%
O=C1CCCN1CCCN1C(=O)[C@H]2CN(Cc3cccs3)C[C@H]2C1=O	-4%	i	2%	3%	.	.	.	.
COc1ccccc1Nc1ncc2c(n1)CN(C(=O)c1cccc(N(C)C)c1)CCN2	-28%[138 µM]	i	22µM*	79µM*	31µM*	35µM*	0%[86.2 µM]	25µM*
O=C1CC(C(=O)O)C2(CCN(C(=O)c3ccc4c(c3)OCO4)CC2)N1 (stereo not drawn)	-20%	i	18%	-23%	.	.	.	.
CN1CC(=O)N(C2CCNC2)Cc2c1ncnc2N1CC[C@H](N(C)C)C1 (stereo partly drawn)	i	.	.	i	6%	-1%	0%	2%
COc1cccc(CN2CC[C@H](c3n[nH]c(C)n3)[C@H](NC(=O)C3CC3)C2)c1	2%	i	3%	-2%	.	.	.	.
O=C(c1ccc2nc[nH]c2c1)N1CCC(CO)(CCCc2ccccc2)CC1	-23%	i	11µM*	25µM*	24µM*	24µM*	6%	22µM*
CC1(NC(=O)C2CC2)CN(c2ccc(Oc3ccccc3)cc2)C1	-28%[138 µM]	i	20µM*	?	18µM*	22µM*	-1%[86.2 µM]	16µM*
CC1=NS(=O)(=O)N(C)C=C1C(=O)OCc1nc(-c2ccc(Br)cc2)no1	?	i	10µM*	?	11µM*	14µM*	-12%	11µM*
COc1ccc2nc(-c3cccc(C(C)=O)c3)sc2c1	.	.	.	.	.	.	.	.	FLuc SDR no ATP=12µM*;FLuc SDR ATP=?;FLuc inh-2=1.2µM*
COc1cccc(CN2C[C@@H]3C(C(=O)NCc4ccccc4)=NO[C@@H]3C2)c1	-33%[138 µM]	i	-2%[70.6 µM]	?	.	.	.	.
O=C(NC1CCCCC1)N1CCC(c2noc(-c3ccccc3)n2)C1 (stereo not drawn)	?	i	18µM*	?	27µM*	?	0%	27µM*
COc1cc(OC)cc(C(=O)Nc2cc(-c3nc4ccccc4s3)ccc2OC)c1	.	.	.	.	.	.	.	.	FLuc SDR no ATP=13%;FLuc SDR ATP=8%;FLuc inh-2=-13%
Cc1cccc(-c2ccc3c(c2)C(=O)N2CC[C@H](NS(=O)(=O)c4cccs4)[C@H]2C(=O)N3)c1C	?	i	-22%	?	.	.	.	.
COc1ccc(CN2CC3(CCN(C(=O)c4cn[nH]c4-c4ccc(F)cc4)CC3)C2=O)cc1	?	i	11µM*	28µM*	14µM*	19µM*	-4%	12µM*
CCOC(=O)c1ccc(NC(=O)CSc2nnc(CNC(=O)c3ccc(OC)cc3)n2CC)cc1	.	.	.	.	.	.	.	.	FLuc SDR no ATP=15%;FLuc SDR ATP=11%;FLuc inh-2=?
CC(C)C[C@H]1NC(=O)[C@@H]2C[C@@H](NC(=O)COCC(=O)O)CCN2C1=O	-1%[174 µM]	i	0%[70.6 µM]	0%[172 µM]	.	.	.	.
CN(CCc1noc(C2CC2)n1)C(=O)[C@H]1CNC[C@@H](C(=O)N2CCCC2)C1	i	i	-2%	-3%	.	.	.	.
COc1ccc(NC(=O)Nc2ccc(C)n(CC(=O)O)c2=O)cc1	i	4µM*	-4%	12%	.	.	.	.	FLuc SDR no ATP=11µM*;FLuc SDR ATP=?;FLuc inh-2=9.9µM*
O=C(C1CC1)N1CCC(O)(c2csc(CN3CCc4ccccc4C3)n2)CC1	?	i	4%[70.6 µM]	?	.	.	.	.
SMILES	NIH3T3 tox	FLuc inh-1	hNpr1 antagonist	HEK cytotox	Npr1 antag conf	Npr2 selectivity	FLuc inh counter	GloSensor ctrl	others
COC[C@H]1C[C@@H](NC(=O)Nc2ccc3c(c2)OCCO3)[C@H](O)[C@@H]1O	i	?	2%[70.6 µM]	i	.	.	.	.
O=C(Nc1cc(-c2nc3ccccc3s2)ccc1Cl)c1cc2ccccc2o1	.	.	.	.	.	.	.	.	FLuc SDR no ATP=15%;FLuc SDR ATP=11%;FLuc inh-2=-1%
OC1CCN(c2ncnc3c2cnn3-c2ccccc2)CC1	.	.	.	.	.	.	.	.	FLuc SDR no ATP=25%;FLuc SDR ATP=?;FLuc inh-2=?
COc1ccc(OCC2(C)COc3ccc(C(=O)Nc4ccccc4)cc3N2)cc1 (stereo not drawn)	?	i	25µM*	?	35µM*	35µM*	-6%[86.2 µM]	35µM*
c1ccc(Nc2ncc(-c3ccccc3)o2)cc1	.	.	.	.	.	.	.	.	FLuc SDR no ATP=?;FLuc SDR ATP=?;FLuc inh-2=0.79µM*
CC(C)n1cc(-c2cc(C(=O)N3CCC(C)(C)C3)c3ccc(F)cc3n2)cn1	?	5µM*	-13%	?	.	.	.	.	FLuc SDR no ATP=?;FLuc SDR ATP=?;FLuc inh-2=5µM*
Cc1ccc(-n2c(C3CCN(C(=O)Cc4ccccc4Cl)CC3)n[nH]c2=O)cc1	?	i	-2%	-1%	.	.	.	.
